# Data: PubChem BioAssay (NCATS)
# Inconclusive results are not listed. Where a call stands in place of a potency, no number is given. Calls of active or inactive are those of the source. The call rests on the fitted dose curve; in most records, active means well fitted inhibition curve with a large enough effect; inconclusive means small, poorly fitted or top-dose-only effect; inactive means flat fitted curve, though single readings scatter. Where a SMILES comes first, the peptide text is derived from it. [ ]: non-standard residue; d: D form. ξ: configuration not given here. ξPhe(βξ-Me) = CC(c1ccccc1)C(N)C(=O)O; GABA = NCCCC(=O)O
# Target: Calcium and integrin-binding protein 1 (Homo sapiens) (UniProt Q99828)
# Assay: Primary qHTS for Identification of Calcium Integrin Binding Protein 1 (CIB1) Competitor (AID 1508620);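 further: GST tagged CIB1 binding a fluorescein labelled alphaIIb integrin peptide tracer; top concentration of the series differs between compounds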
# Details: CIB1-GST / FITC-alphaIIb peptide fluorescence polarization; series mostly up to 114 µM
# Summary of the method: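 Fluorescence polarization competition: CIB1-GST (1 uM final) preincubated with compound 15 min at room temperature, then FITC-labeled alphaIIb peptide (100 nM final) added for another 15 min. Polarization read at Ex 480/Em 540.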
# Calcium and integrin-binding protein 1 (Homo sapiens), sequence (Q99828 whole entry, looked up): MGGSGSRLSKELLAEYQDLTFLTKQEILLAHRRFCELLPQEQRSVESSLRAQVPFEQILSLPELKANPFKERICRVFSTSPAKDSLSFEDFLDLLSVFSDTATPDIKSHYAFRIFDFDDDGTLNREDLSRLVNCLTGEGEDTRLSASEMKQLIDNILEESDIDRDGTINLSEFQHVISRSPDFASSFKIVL
row,Compound,Potency
1,C=C1C(O)CC2C(C(=O)O)=COC(O[C@@H]3O[C@H](COC(=O)/C=C/c4ccc(O)cc4)[C@@H](O)[C@H](O)[C@H]3O)C12 (stereo not given in full),inactive
2,Cc1cnc(NC(=O)Nc2cc(Br)c(C)cc2OCC2CNCCO2)cn1 (stereo not given),inactive
3,CC[C@H]1OC(=O)[C@H](C)[C@@H](O[C@H]2C[C@@](C)(OC)[C@@H](O)[C@H](C)O2)[C@H](C)[C@@H](O[C@@H]2O[C@H](C)C[C@H](N(C)C)[C@H]2O)[C@](C)(O)C[C@@H](C)C(=O)[C@H](C)[C@H]2OC(=O)O[C@@]21C,inactive
4,CCOCCn1nc(CC)c2nc(N3CCC(C(=O)O)CC3)nc(Nc3cc(C)ccn3)c21,inactive
5,Nc1nc2c(ncn2[C@@H]2O[C@H](CO)[C@@H](O)[C@H]2O)c(=O)[nH]1,inactive
6,C[C@@H]1CC[C@]2(C(=O)O[C@@H]3O[C@H](CO)[C@@H](O)[C@H](O)[C@H]3O)CC[C@]3(C)C(=CCC4[C@@]5(C)C[C@@H](O)[C@H](O)[C@](C)(C(=O)O)C5CC[C@]43C)[C@@H]2[C@]1(C)O (stereo not given in full),inactive
7,CC1NC(=O)CCCNC(=O)C(Cc2c[nH]c3ccccc23)NC(=O)C(C)NC(=O)C(C(C)C)NC(=O)C(C(C)c2ccccc2)NC(=O)C(C(C)C)NC1=O (stereo not drawn) (cyclo([GABA]AV[ξPhe(βξ-Me)]VAW); configuration not given here),inactive
8,CC(=O)O[C@@H]1[C@@H](O)[C@H](C)O[C@@H](O[C@H]2[C@@H]3C=CO[C@@H](O[C@@H]4O[C@H](CO)[C@@H](O)[C@H](O)[C@H]4O)[C@@H]3[C@@]3(CO)O[C@@H]23)[C@@H]1OC(=O)/C=C/c1ccccc1,inactive
9,C[C@@H](O)[C@H](NC(=O)c1ccc(C#Cc2ccc(CN3CCOCC3)cc2)cc1)C(=O)NO,inactive
10,CC1=C(C)C(=O)OC(C(C)C2CCC3C4C5OC5C5(O)CC(OC6OC(CO)C(OC7OC(C)C(O)C(O)C7O)C(O)C6O)CC(O)C5(C)C4CCC23C)C1 (stereo not given),inactive
